This is a sample that favours compounds with a hit; in the whole collection about 3% have one here.
Glioma ERSR ind: induces the endoplasmic reticulum stress response in human glioma cells; U87-MG GRP78 promoter luciferase reporter, 16 h; Potency, µM, for the others: at the top dose activation, usual class: activators; 0.02% of 420,000 active; AID 602332; further: potency means the concentration at half of the fitted maximal effect; series mostly up to about 76 µM; % of control where 0% means no effect; nearly all actives have a fitted effect of over 35% in size
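Stably transfected U87-MG human glioma cells carrying a GRP78-based luminescent sensor were seeded at 1000 cells/well, pin-dosed with compounds and incubated 16 h. Luciferase reagent was then added, and end-point luminescence was read after 10 min at room temperature.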
Nrf2 ARE act: activates Nrf2 signaling; AREc32 ARE-luciferase reporter (MCF7-derived line), luminescence, 24 h; Potency, µM (series often up to 46.1 µM), without a hit: at the highest dose activation, actives largely listed as activators; 0.31% of 410,000 active; AID 624171; further: potency means the concentration at half of the fitted maximal effect; % of control where 0% means no effect; nearly all actives have a fitted effect of over 65% in size
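AREc32 cells carrying an ARE-driven firefly luciferase, 1000 cells/well in OPTI-MEM with 5% FBS, dosed after overnight attachment and incubated 24 hr at 37 deg C. Steady-Glo luminescence read after 30 min at RT.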
D3 antag: antagonists of human D3 dopamine receptor | D3R cells, DiscoveRx beta-arrestin luminescence, antagonist mode; hits give low values | max response, negative = inhibition, % | 2.5% of 360,000 active | AID 652054 | P35462; in the data active means max response below about -50%; inconclusive means no clear call, values can overlap the other calls; further: on the % scale 0 is the no-effect control and ±100 the full control effect
Target sequence (P35462 whole entry, looked up): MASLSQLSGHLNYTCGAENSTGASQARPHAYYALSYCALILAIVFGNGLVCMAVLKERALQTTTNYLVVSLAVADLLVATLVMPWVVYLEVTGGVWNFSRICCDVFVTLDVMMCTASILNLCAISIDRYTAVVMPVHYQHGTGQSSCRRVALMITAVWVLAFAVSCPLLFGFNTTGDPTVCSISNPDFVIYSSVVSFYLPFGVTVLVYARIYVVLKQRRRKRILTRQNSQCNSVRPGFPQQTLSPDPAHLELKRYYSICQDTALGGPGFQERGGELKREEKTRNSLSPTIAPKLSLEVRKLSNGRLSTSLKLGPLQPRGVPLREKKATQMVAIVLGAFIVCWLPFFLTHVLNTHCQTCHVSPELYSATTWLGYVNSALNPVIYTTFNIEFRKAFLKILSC
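Cells expressing the human receptor were seeded at 1500 cells/well, incubated overnight at 37 degrees C in 5% CO2, then exposed to library compounds with dopamine controls for 90 minutes at 37 degrees C before luminescent detection.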
D3 ag: agonists of human D3 dopamine receptor; P35462; D3R DiscoveRx beta-arrestin cells, luminescence, 90 min; max activation, %; 0.58% of 410,000 active; AID 652048; in the data active means max activation above about 30%; further: 0% is about no effect
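Agonist-mode cell screen: cells plated at 1500/well and incubated overnight at 37 °C, then exposed to library compounds for 90 min at 37 °C. Detection reagent was added for 30–60 min at room temperature, and luminescence was read.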
* hit, by the source's call. Unless noted, the call rests on the fitted dose curve; in most records, active means well fitted curve in the direction sought with a large enough effect; inconclusive means small, poorly fitted or top-dose-only effect, or another doubt; inactive means no such curve, though single readings can be large; an effect the other way counts as inactive or inconclusive.

How did CCOC(=O)c1sc(NC(=O)/C=C/c2cnn(C)c2C)c(C(=O)OC(C)C)c1C do in these assays?
Glioma ERSR ind: -1%; Nrf2 ARE act: -1%; D3 antag: 9; D3 ag: 35*

Results for COc1cc2c(cc1NC(=O)C(C)N1CCN(S(=O)(=O)c3ccc(C)c(C)c3)CC1)oc1ccccc12 (centres undefined) ?
Glioma ERSR ind: 3%; Nrf2 ARE act: 8%; D3 antag: -21; D3 ag: 31*

How did O=C(NCC(c1ccco1)N1CCc2ccccc2C1)c1ccccc1 (centres undefined) do in these assays?
Glioma ERSR ind: -3%; Nrf2 ARE act: -1%; D3 antag: -53*; D3 ag: -34

What do the screens show for `Cc1sc(NC(=O)c2ccc(F)cc2)c(CN2CCCCCC2)c1C`?
Glioma ERSR ind: -2%; Nrf2 ARE act: 13µM*; D3 antag: -22; D3 ag: -23

How did CCc1ccc(C#CC2=CC(=O)CC(C)(C)C2)cc1 do in these assays?
Glioma ERSR ind: -1%; Nrf2 ARE act: inconclusive; D3 antag: -21; D3 ag: -1

What do the screens show for `O=C(O)CNC(=O)CNC(=O)CNC(=O)CSC(=O)c1ccccc1`?
Glioma ERSR ind: -5%; D3 ag: -3

How did COc1ccc(NC(=O)c2cc3ccccc3cc2O)cc1 do in these assays?
Glioma ERSR ind: 7%; Nrf2 ARE act: 0%; D3 antag: -61*; D3 ag: -9

How did O=C(COCc1cc(-c2ccc(F)cc2)on1)Nc1cc(Cl)ccc1O do in these assays?
Glioma ERSR ind: 1%; Nrf2 ARE act: 6.3µM*; D3 ag: 18

What do the screens show for `CC1(C)Oc2cc3c(cc2O1)OC(C)(C)O3`?
Glioma ERSR ind: -4%

Results for CCn1cc(CN2CCOc3ccc(C(O)C4CCCCC4)cc3C2)c(C)n1 (centres undefined) ?
Glioma ERSR ind: -5%

How did Cc1cc(Br)ccc1OCCCCNCCO do in these assays?
Glioma ERSR ind: 0%; Nrf2 ARE act: 0%; D3 antag: -60*; D3 ag: -2

What do the screens show for `COc1cccc(NC(=O)COC(=O)c2c(F)cccc2Cl)c1`?
Glioma ERSR ind: 6%; Nrf2 ARE act: 0%; D3 antag: -62*; D3 ag: 1

How did CCCSc1nc(-c2ccccc2)cc(C(F)(F)F)c1C#N do in these assays?
Glioma ERSR ind: -3%; Nrf2 ARE act: 11µM*; D3 antag: 8; D3 ag: -2

How did CC(CC(=O)Nc1ccc2c(c1)c(=O)n(C)n2-c1ccccc1)c1ccccc1 (centres undefined) do in these assays?
Glioma ERSR ind: -3%; Nrf2 ARE act: -1%; D3 antag: -78*; D3 ag: -18

What do the screens show for `CCCCN(C)CCC(=O)Nc1ccc2c(c1)CCC2`?
Glioma ERSR ind: 0%; Nrf2 ARE act: 0%; D3 antag: -57*; D3 ag: -15

What do the screens show for `CC(C)(C)OC(=O)N(CCc1ccccc1)Cc1ccccc1OCc1cccc(NC(=O)C2CC2)c1`?
Glioma ERSR ind: 1%; Nrf2 ARE act: 5%; D3 antag: -14; D3 ag: 1

Results for Cc1cccc(C)c1NC(=O)C(c1ccccc1OC(F)(F)F)N1CCN(C/C=C/c2ccccc2)CC1 (centres undefined) ?
Glioma ERSR ind: -4%; Nrf2 ARE act: 5%; D3 antag: -63*; D3 ag: -15

Results for COc1ccccc1NC(=O)c1nnn(-c2ccc(F)cc2)c1C ?
Glioma ERSR ind: 0%; Nrf2 ARE act: 5%; D3 ag: 7

How did CC(=O)Nc1ccc(S(=O)(=O)O)c2cc(S(=O)(=O)O)c(N=Nc3ccc(N=Nc4ccc(S(=O)(=O)O)cc4)c4ccc(S(=O)(=O)O)cc34)c(O)c12 do in these assays?
Glioma ERSR ind: -10%

What do the screens show for `CCOC(=O)c1cnc2ccc(C)cc2c1Nc1ccc(N2CCOCC2)cc1`?
Glioma ERSR ind: -16%; Nrf2 ARE act: 3%; D3 antag: -59*; D3 ag: 12

How did COc1cc(=O)n2c(c1C(=O)N(C)Cc1ccsc1)CCN(Cc1c(C)nn(C)c1Cl)CC2 do in these assays?
Glioma ERSR ind: -4%

How did O=C(c1ccc(Br)cc1)C(CN1CCOCC1)c1ccccc1 (centres undefined) do in these assays?
Glioma ERSR ind: -14%; Nrf2 ARE act: inconclusive; D3 antag: -88*; D3 ag: -43

What do the screens show for `CC1CCN(CCCCOc2ccccc2[N+](=O)[O-])CC1`?
Glioma ERSR ind: 0%; Nrf2 ARE act: -1%; D3 antag: -83*; D3 ag: -22

Results for Nc1c(SCCC(=O)O)ccc2c1C(=O)c1ccccc1C2=O ?
Glioma ERSR ind: -4%; Nrf2 ARE act: 0%; D3 antag: -56*; D3 ag: -8

What do the screens show for `O=C(C[n+]1cccc(Cl)c1)c1ccc(O)c(O)c1`?
Glioma ERSR ind: 0%

How did CCOC(=O)[C@@H]1[C@H]2COc3cc(OC)ccc3[C@@H]2N2C(=O)N(c3ccc(OC)cc3)C(=O)[C@@]12C do in these assays?
Glioma ERSR ind: -2%; Nrf2 ARE act: -1%; D3 antag: 34; D3 ag: 0

What do the screens show for `C=C1C(=O)C=C2CN(C(=O)c3ccccc3)[C@@](Cc3ccc(F)cc3)(C(=O)OC)[C@@H]12`?
Glioma ERSR ind: -12%; Nrf2 ARE act: -3%; D3 antag: -99*; D3 ag: -31

How did CCOc1ccc(NS(=O)(=O)c2ccc(C(=O)N3CCCCC3)cc2)cc1 do in these assays?
Glioma ERSR ind: -5%; Nrf2 ARE act: 0%; D3 antag: 12; D3 ag: 4

How did CO[C@H]1C=CO[C@@]2(C)Oc3c(C)c(O)c4c(O)c(c5c(nc6cc(C)ccn65)c4c3C2=O)NC(=O)/C(C)=C\C=C[C@H](C)[C@H](O)[C@@H](C)[C@@H](O)[C@@H](C)[C@H](OC(C)=O)[C@@H]1C do in these assays?
D3 ag: -12

Results for CCS(=O)(=O)c1nc(S(=O)(=O)c2ccc(Cl)cc2)c(N2CCN(C)CC2)s1 ?
Glioma ERSR ind: -2%; Nrf2 ARE act: inconclusive; D3 antag: -75*; D3 ag: -20

Results for OCC1(CCOc2ccccc2)CCN(Cc2ccncc2)CC1 ?
Glioma ERSR ind: -3%; Nrf2 ARE act: 0%; D3 antag: 1; D3 ag: -8

How did O=C1C=CC(=O)N1c1ccc(O)cc1 do in these assays?
Glioma ERSR ind: -15%; Nrf2 ARE act: 7%; D3 antag: -16; D3 ag: -5

What do the screens show for `CSc1nc(SCC(=O)NC(c2ccccc2)c2ccccc2)c2c3c(sc2n1)CN(C)CC3`?
Glioma ERSR ind: -1%; Nrf2 ARE act: 6%; D3 antag: -92*; D3 ag: -8

Results for CN(Cc1ccccc1)c1ccc(C=O)cc1 ?
Glioma ERSR ind: -3%

How did CC[C@]12c3[nH]c4cc(-c5ccco5)ccc4c3CCN1C(=O)[C@@H](CC(=O)NCCCOC)C[C@@H]2C(=O)N1CCN(C(=O)C2CC2)CC1 do in these assays?
Glioma ERSR ind: -2%; Nrf2 ARE act: 0%; D3 antag: inconclusive; D3 ag: 16

Results for O=C(O)c1ccc2c(c1)C(=O)N(Cc1ccccc1)C2=O ?
Glioma ERSR ind: -2%; Nrf2 ARE act: 0%; D3 antag: -51*; D3 ag: -2

What do the screens show for `COc1ccc(CN2CCc3ccccc3C2)c(OC)c1`?
Glioma ERSR ind: -6%; Nrf2 ARE act: -1%; D3 antag: -65*; D3 ag: -14

What do the screens show for `O=C(Cn1cnc2c(NCc3ccccc3)ncnc21)N1CCN(c2ccccn2)CC1`?
Glioma ERSR ind: -2%; Nrf2 ARE act: 1%; D3 antag: 18; D3 ag: 3

Source: PubChem BioAssay (National Center for Advancing Translational Sciences (NCATS))
